A selection: hits, their analogues and other compounds. The true share with any hit is near 14%.
Shiga toxin inh = Shiga toxin inhibition | Vero cells, Shiga toxin protein synthesis inhibition reporter | inhibition, % at 38.7 µM | actives 9.2% (n = 290,000) | AID 2315; in the data active = inhibition mostly above about 28%, no sharp cut-off; inactive = mostly below about 43%
FBPA Giardia inh = inhibitors of Giardia lamblia fructose-1,6-bisphosphate aldolase. purified Giardia FBPA. Potency, µM (highest dose often 59.6 µM), usual class: inhibitors. actives 0.71% (n = 290,000). AID 2451; note: nearly all actives have a fitted effect of over 55% in size
Target sequence (A8B2U2 whole entry, looked up): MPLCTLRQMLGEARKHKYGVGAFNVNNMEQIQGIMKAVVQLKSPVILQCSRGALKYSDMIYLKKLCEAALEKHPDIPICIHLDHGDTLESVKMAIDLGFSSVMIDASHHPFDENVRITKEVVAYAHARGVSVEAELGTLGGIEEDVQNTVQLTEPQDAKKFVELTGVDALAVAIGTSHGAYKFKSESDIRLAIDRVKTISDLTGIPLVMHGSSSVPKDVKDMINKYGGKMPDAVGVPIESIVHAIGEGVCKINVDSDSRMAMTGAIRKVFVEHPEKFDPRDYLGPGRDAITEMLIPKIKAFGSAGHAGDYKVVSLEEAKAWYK
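40 nM FBPA preincubated 10 min at RT with compound (up to 57.5 uM final), then substrate plus GAPDH/TPI/NAD/arsenate coupling and diaphorase/resazurin added. Fluorescence read after 20 min at RT, 525/598 nm.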
NS1 function inh = blocks influenza NS1 protein function; Potency, µM (top dose mostly 46.1 µM); AID 2326; actives 0.4% (n = 270,000); calls by dose curve; note: actives are rising curves; nearly all actives have a fitted effect of over 50% in size
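Recovery from NS1-induced slow growth read by OD600 in budding yeast switched to galactose assay medium (pH 6.0, -URA) at 1:100 dilution. Compound 23 nl per well; the matching strain lacking NS1 serves as control.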
LmPK inhibitor = LmPK (Leishmania mexicana) enzyme inhibition; AID 1721; purified LmPK, Kinase-Glo ATP luminescence, 1 h; Q27686; Potency, µM (series often up to 57.5 µM), usual class: inhibitors; actives 0.37% (n = 290,000)
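0.1 nM LmPK, 0.5 mM PEP, 0.1 mM ADP; 50 mM imidazole pH 7.2, 7 mM MgCl2, 50 mM KCl; 1 h RT. Kinase-Glo luminescence readout, normalized to no-enzyme (full inhibition) and uninhibited wells.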
Cycloheximide cs = affects cycloheximide protein synthesis inhibition readout, counter-screen | cell reporter, cycloheximide protein synthesis inhibition counterscreen | actives 12% (n = 300,000) | max response, %; in the data active = max response mostly above about 13%, no sharp cut-off; inactive = mostly below about 14%; note: read at 38.3 µM for the half of the compounds with a filed dose
Numbers stand for hits; i = inactive; ? = inconclusive; nt = no result given; + = active, no number; [ ] = another dose, or the depositor's remark. Unless noted, calls come from the whole dose curve; as a rule, active = well fitted curve in the direction sought with a large enough effect; inconclusive = small, poorly fitted or top-dose-only effect, or another doubt; inactive = no such curve, though single readings can be large; an effect the other way counts as inactive or inconclusive.

SMILES	Shiga toxin inh	FBPA Giardia inh	NS1 function inh	LmPK inhibitor	Cycloheximide cs
ClCc1nnc(-c2cc3c(s2)CCCC3)o1	67	i	nt	i	50
NCCCCCCNS(=O)(=O)c1ccc2c(Cl)cccc2c1	nt	i	nt	nt	nt
CC(=O)Nc1ccccc1C(=O)OCC(=O)c1ccccc1Cl	53.2	i	i	i	23.6
[N-]=[N+]=CC(=O)COC(=O)c1ccccc1	nt	nt	i	nt	nt
COc1ccc(OC)c(C2=NNC(=NCc3ccc4c(c3)OCO4)SC2)c1	i	i	i	i	i
Clc1ccc(OCCSc2ncccn2)c2ccccc12	90.9	i	i	i	38.6
Cc1ccc(NC(=O)NC2=NN(c3ccccc3)C(=O)/C2=C2/CCCN2C)cc1	90	i	i	i	27
Cc1ccccc1-c1nc(Cc2ccc(Cl)cc2)no1	i	i	i	i	25.1
COc1ccc(-c2ccn(-c3cccc(F)n3)n2)cc1	97.6	i	i	i	47.9
Cc1cc(/C=C2/C(=O)N(C)C(=S)N2C)ccc1N1CCCC1	93	i	i	i	32
COc1ccc(S(=O)(=O)Oc2ccc3ccccc3c2)cc1	23	i	i	i	23
O=C(Nc1ccc2c(c1)OCCO2)c1ccc(Cl)c(Cl)c1	83.9	i	i	i	44.8
Cc1noc(C)c1COC(=O)c1ccc(-c2nc3ccccc3s2)s1	73	i	i	i	18
S=C(NCCc1ccccn1)Nc1ccc(Cl)cc1Cl	i	i	i	i	14
COc1cc2cc3c4cc(OC)c(OC)cc4cc[n+]3c(C)c2cc1OC	nt	i	nt	nt	nt
Cc1ccc2c(C)c(C(=O)Nc3ccc(S(=O)(=O)Nc4onc(C)c4C)cc3)oc2c1	89	i	i	i	55
Cc1oc2cc3oc(=O)c(CCC(=O)N(C)CC(=O)O)c(C)c3cc2c1C	i	i	i	i	i
CC(C)n1nc(C(=O)Nc2cccc(S(=O)(=O)NCc3ccco3)c2)c2ccccc2c1=O	i	i	i	i	17
Cc1cccc(C(=O)NCC(=O)N2CCOCC2)c1	i	i	i	i	22.7
Cc1ccc(OCc2cc(C(=O)N3CCN(C4CCCCC4)CC3)no2)cc1C	65.4	i	i	i	52.2
CC(C)Oc1ccc(C(=O)Nc2c3c(nn2C(C)(C)C)CS(=O)(=O)C3)cc1	i	i	i	i	i
CC(=O)Nc1cccc(OCc2ccc(F)cc2)c1	i	i	nt	i	i
O=C(CCC(=O)N1CCOCC1)c1ccc(F)cc1	55	i	nt	i	24
COc1ccc(-c2noc(-c3ccccc3C(=O)NCC3CCCO3)n2)cc1 (centres undefined)	i	i	i	i	19
CN(C)S(=O)(=O)N1CCC(Oc2ccc(C(=O)N3CCCCCCC3)cc2)CC1	117	nt	i	i	62
SMILES	Shiga toxin inh	FBPA Giardia inh	NS1 function inh	LmPK inhibitor	Cycloheximide cs
CCOC(=O)c1c(C)[nH]c(C(=O)OCc2ccccc2F)c1C	115	i	i	i	50
COc1cc(OC)c(C(=O)O/N=C(\N)c2ccccc2)cc1OC	48.3	i	i	i	29.1
c1ccc(-c2csc(N3CCOCC3)n2)cc1	110.7	i	i	i	30.0
CN(Cc1ccccc1)C(=O)CCC1CCN(C(=O)CCC(F)(F)F)CC1	nt	i	i	i	32
Cc1occc1C(=O)N/N=C/C(Br)=C\c1ccccc1	50	i	i	?	43
COc1ccccc1OCC(=O)Nc1ccc(NC(=O)COc2ccccc2OC)cc1	i	nt	i	i	i
CC(=O)OCC(=O)Nc1ccccc1C	i	i	nt	i	i
Cc1cnc(NC(=O)C2CC(=O)N(c3cccc(Cl)c3)C2)s1 (centres undefined)	i	i	i	i	i
COc1ccc(CNc2nc(NCc3ccc(OC)cc3)c3ncn(C(C)C)c3n2)cc1	i	i	nt	nt	i
c1ccc(-c2nnc(SCCC3OCCCO3)o2)cc1	104	i	i	i	43
O=S(=O)(Nc1cccc2cccnc12)c1ccc(Br)s1	i	?	nt	nt	i
CCCc1ccccc1OCCNS(=O)(=O)c1cc2c(cc1C)OCC(=O)N2	i	i	i	i	i
COc1cc(C)ccc1OCCCOc1ccccc1Br	110	i	i	i	64
Cc1cc(CNC(=O)COc2ccccc2)c2ccccc2n1	i	i	nt	i	17
CCc1ccc(-c2csc(NC(=O)C3CC(=O)N(c4ccc5c(c4)OCCO5)C3)n2)cc1 (centres undefined)	+	i	?	i	13.6
O=C(Nc1ccc2nc(-c3cccnc3)[nH]c2c1)C12CC3CC(CC(C3)C1)C2	i	i	i	i	i
Oc1ccc(C2=NNC(=NCc3ccc4c(c3)OCO4)SC2)c(O)c1	i	i	i	i	31.7
CSc1ccc(/C=N/NC(=O)c2ccc(O)cc2)cc1	102	i	i	?	46
Cn1nnnc1SCC(=O)c1cccs1	i	i	i	i	i
COc1ccc(C2C(Oc3ccccc3)C(=O)N2c2cc(C)ccc2C)cc1OC (centres undefined)	i	i	i	i	i
COc1ccccc1N1C(=O)CC(N2CCN(c3ccc([N+](=O)[O-])cc3)CC2)C1=O (centres undefined)	i	i	i	i	i
COc1cccc(CN(C)C(=O)c2cc(COc3c(F)cccc3F)on2)c1	i	i	i	i	22
O=C(NCc1ccccc1Cl)c1ccc(NC2=NC3CS(=O)(=O)CC3S2)cc1 (centres undefined)	i	i	i	i	i
CCCCCCCC1=Cc2ccccc2C(CC(=O)c2ccccc2)N1C(=O)OC (centres undefined)	nt	i[12.9 µM]	nt	i[11.5 µM]	nt
CS(=O)(=O)NCc1ccc(C(=O)NCCOc2ccccc2)cc1	63	i	i	i	50
SMILES	Shiga toxin inh	FBPA Giardia inh	NS1 function inh	LmPK inhibitor	Cycloheximide cs
c1ccc(N2CCN(c3nc4ccccc4n4nnnc34)CC2)cc1	27.8	i	i	i	37.7
CCSc1nnc(NC(=O)[C@@H](NC(=O)c2cccc(C)c2)C(C)C)s1	i	i	i	i	i
COc1cc(O)c2c(=O)cc(-c3ccccc3)oc2c1	i	i	i	i	11.0
O=C(c1ccc(Cl)cc1)N1CCN(CCc2ccccn2)CC1	i	i	i	i	i
COc1ccc(-n2ncc3c(N4CCN(c5cc(C)ccc5C)CC4)ncnc32)cc1	i	i	i	i	i
O=C(NCCC1=CCCCC1)c1ccc(CN2CCOCC2)cc1	44.6	i	i	i	40.0
CCCn1c(N)c(C(=O)CSc2nc3ccccc3s2)c(=O)[nH]c1=O	61	i	nt	i	i
CC(C)N(C(=S)Nc1cccc(C(F)(F)F)c1)C(C)c1ccccn1 (centres undefined)	i	i	nt	i	i
O=C(Cc1ccccc1[N+](=O)[O-])Nc1ccc(S(=O)(=O)N2CCCC2)cc1	i	nt	i	i	i
Cc1cccc(N=C2NN=C(c3c(C)[nH]c4ccccc34)CS2)c1	i	i	i	i	i
COc1ccc(CNC(=O)C(C)n2ccc3cc(S(=O)(=O)N4CCCCCC4)ccc32)cc1 (centres undefined)	i	i	i	i	i
CCNc1nc(NCC)nc(SCCOc2ccc(C)cc2)n1	i	i	i	i	i

High-throughput results (PubChem BioAssay)
